We go through five compounds from PubChem BioAssay.

The nature of assay [1]: small molecules captured by biotinylated probe aFSTL3 – biochemical, small-molecule microarray, fluorescence 635/667, stem cell growth factor project, primary screen (AID 1064).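 Further: measures binding of the biotinylated anti-FSTL3 antibody to printed compounds.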 Conditions: higher = more signal.
Assay [2] can be described thus: binders from COS7 lysate, DM2A8 probe, primary screen, torsin A project, cell lysate, small-molecule microarray, fluorescence 635/667 (AID 1065). To be noted: higher = more signal, COS7 lysate expressing mutant human TOR1A.
A short description of assay [3]: small molecules captured by biotinylated probe aFGF2 – biochemical, small-molecule microarray, fluorescence 635/667, stem cell growth factor project, primary screen (AID 1067).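 Further: measures binding of biotinylated aFGF2 protein to printed compounds on slides; z-score merges feature fluorescence and signal-to-noise across triplicate slides.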 To be noted: higher = more signal.
The nature of assay [4]: small molecules captured by biotinylated probe aFGF10 – biochemical, small-molecule microarray, fluorescence 635/667, stem cell growth factor project, primary screen (AID 1071).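 Further: score merges 667 nm spot intensity and signal to noise from triplicate slides.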 Conditions: higher = more signal.
The target in assay [5] is Neurogenic locus notch homolog protein 2 (Homo sapiens) (UniProt Q04721). Nature of the assay: small molecules binding Notch2 protein – biochemical, small-molecule microarray, 635 nm fluorescence, stem cell growth factors, primary screen (AID 1073). To be noted: higher = more signal.
Chain of Neurogenic locus notch homolog protein 2 (Homo sapiens) (Q04721 whole entry, looked up, canonical isoform): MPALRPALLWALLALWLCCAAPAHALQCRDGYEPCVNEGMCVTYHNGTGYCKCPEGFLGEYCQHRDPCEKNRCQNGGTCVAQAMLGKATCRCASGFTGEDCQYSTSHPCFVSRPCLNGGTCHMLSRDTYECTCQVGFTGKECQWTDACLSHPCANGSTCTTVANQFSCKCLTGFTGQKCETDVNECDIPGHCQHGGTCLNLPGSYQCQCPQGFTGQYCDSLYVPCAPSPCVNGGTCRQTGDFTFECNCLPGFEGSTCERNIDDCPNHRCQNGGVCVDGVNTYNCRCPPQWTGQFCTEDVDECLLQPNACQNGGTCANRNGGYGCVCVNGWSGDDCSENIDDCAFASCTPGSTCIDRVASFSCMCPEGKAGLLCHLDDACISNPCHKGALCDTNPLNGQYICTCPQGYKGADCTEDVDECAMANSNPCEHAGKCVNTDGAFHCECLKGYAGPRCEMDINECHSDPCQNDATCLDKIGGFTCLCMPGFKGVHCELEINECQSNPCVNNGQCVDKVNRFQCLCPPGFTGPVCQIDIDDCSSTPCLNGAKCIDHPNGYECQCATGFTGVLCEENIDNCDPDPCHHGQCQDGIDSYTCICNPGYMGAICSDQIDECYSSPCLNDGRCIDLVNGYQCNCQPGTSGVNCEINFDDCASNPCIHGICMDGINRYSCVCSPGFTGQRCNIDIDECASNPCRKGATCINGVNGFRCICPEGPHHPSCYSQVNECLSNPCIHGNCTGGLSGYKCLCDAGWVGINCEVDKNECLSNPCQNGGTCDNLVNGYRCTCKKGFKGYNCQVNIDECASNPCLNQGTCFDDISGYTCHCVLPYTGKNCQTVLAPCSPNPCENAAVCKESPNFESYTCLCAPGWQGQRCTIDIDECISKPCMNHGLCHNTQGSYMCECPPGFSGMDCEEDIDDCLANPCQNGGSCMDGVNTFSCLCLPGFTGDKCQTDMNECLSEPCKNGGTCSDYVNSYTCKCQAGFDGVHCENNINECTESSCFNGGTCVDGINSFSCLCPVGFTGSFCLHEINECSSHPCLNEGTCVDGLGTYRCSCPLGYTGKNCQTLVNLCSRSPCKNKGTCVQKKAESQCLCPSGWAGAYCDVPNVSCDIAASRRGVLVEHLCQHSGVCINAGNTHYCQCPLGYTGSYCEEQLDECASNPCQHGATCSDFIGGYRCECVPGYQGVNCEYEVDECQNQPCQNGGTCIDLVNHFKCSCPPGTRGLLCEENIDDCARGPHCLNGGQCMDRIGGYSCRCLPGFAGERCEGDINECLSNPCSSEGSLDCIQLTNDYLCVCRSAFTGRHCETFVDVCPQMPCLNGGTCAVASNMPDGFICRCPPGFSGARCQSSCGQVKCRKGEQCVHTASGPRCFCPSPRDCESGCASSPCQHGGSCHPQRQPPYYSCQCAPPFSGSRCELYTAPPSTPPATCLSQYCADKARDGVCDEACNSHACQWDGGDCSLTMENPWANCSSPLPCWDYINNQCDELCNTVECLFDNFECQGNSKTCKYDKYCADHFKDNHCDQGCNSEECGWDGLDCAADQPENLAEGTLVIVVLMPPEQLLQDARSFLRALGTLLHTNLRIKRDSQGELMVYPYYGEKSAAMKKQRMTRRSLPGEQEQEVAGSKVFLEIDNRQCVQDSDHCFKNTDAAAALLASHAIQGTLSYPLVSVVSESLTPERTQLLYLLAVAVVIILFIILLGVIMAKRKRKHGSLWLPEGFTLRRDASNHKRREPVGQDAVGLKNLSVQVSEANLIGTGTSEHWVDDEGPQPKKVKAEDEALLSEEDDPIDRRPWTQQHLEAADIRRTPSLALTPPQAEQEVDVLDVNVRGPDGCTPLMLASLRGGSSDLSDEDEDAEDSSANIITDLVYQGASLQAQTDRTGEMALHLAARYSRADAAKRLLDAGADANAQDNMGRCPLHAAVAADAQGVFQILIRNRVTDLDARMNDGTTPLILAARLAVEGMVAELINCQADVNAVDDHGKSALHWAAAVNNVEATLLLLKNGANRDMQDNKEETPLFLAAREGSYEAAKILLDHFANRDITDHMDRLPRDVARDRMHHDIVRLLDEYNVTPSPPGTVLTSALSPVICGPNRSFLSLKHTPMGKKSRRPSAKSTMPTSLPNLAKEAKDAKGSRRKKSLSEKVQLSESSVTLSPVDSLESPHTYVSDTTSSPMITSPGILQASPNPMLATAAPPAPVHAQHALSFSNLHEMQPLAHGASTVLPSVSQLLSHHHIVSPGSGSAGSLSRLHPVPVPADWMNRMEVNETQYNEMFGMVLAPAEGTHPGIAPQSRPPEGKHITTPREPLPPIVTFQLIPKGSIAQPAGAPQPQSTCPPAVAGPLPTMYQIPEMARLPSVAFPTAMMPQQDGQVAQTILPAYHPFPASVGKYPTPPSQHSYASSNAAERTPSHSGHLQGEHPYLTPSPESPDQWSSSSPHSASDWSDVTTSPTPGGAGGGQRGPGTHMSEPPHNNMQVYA
Assay [6] deals with Pro-neuregulin-1, membrane-bound isoform (Homo sapiens) (UniProt Q02297). Nature of the assay: small molecules binding neuregulin-1 protein – biochemical, small-molecule microarray, fluorescence 635/667, psychiatric disease protein project, primary screen (AID 1075).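 Further: score combines 667 nm spot fluorescence with signal to noise.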 Conditions: NRG1 binding, 635 nm fluorescence, higher = more signal.
Chain of Pro-neuregulin-1, membrane-bound isoform (Homo sapiens) (Q02297 whole entry, looked up, the tested form may be a part, canonical isoform): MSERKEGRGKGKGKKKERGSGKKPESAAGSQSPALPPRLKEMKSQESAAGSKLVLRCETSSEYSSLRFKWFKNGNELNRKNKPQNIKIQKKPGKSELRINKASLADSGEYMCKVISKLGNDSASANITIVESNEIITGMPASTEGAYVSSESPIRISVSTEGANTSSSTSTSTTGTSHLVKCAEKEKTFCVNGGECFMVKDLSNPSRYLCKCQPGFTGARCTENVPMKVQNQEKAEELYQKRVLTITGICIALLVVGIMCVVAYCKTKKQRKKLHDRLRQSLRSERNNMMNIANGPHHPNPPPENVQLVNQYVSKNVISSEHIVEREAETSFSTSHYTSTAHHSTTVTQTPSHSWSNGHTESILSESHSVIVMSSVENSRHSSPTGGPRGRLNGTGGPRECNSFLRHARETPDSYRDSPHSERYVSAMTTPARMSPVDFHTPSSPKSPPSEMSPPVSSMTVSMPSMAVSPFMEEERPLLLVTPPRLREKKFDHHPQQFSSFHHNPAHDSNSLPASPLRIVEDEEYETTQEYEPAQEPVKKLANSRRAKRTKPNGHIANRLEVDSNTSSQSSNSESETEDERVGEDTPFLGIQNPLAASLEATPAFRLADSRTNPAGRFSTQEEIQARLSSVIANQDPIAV
The test system of assay [7] is Neuregulin-1 EGF-like domain. Put plainly: small molecules binding NRG1 EGF domain – biochemical, small-molecule microarray, 635 nm fluorescence, primary screen (AID 1081).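 Further: binding of the protein to compounds printed on small-molecule microarray slides.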 To be noted: higher = more signal.
Assay [8] is described as follows: FRG1 expression reporter modulators in myotubes – cell-based, C2C12 myotubes, firefly/Renilla luciferase, luminescence, FRG1 inhibition for FSHD, primary screen (AID 1084). Conditions: FRG1 promoter luciferase, higher = more signal, called active from +8 up or from −8 down.
Assay [9] in a line: small molecules captured by biotinylated probe aFST – biochemical, small-molecule microarray, fluorescence 635/667, stem cell growth factor project, primary screen (AID 1086).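 Further: score merges 667 nm fluorescence with signal-to-noise of each printed compound spot.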 Conditions: higher = more signal.
Assay [10] in a line: binders of probe aHhip on microarray, primary screen, stem cell growth factor project, biochemical, small-molecule microarray, fluorescence 635/667 (AID 1087).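 Further: score merges spot fluorescence at 667nm with spot signal to noise ratio.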 Conditions: higher = more signal.
Assay [11] relates to PRMT1 (protein arginine N-methyltransferase 1). Put plainly: small molecules binding arginine methyltransferase PRMT1 – biochemical, small-molecule microarray, 635 nm fluorescence, primary screen (AID 1088).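 Further: binding of Prmt1 protein to compounds spotted on small-molecule microarray slides.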 Conditions: higher = more signal.
A short description of assay [12]: growth effects on S. cerevisiae YJM789 – YJM789 clinical isolate, OD600, 24 h, basal, primary screen (AID 1089).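 Further: growth of clinical yeast isolate S. cerevisiae YJM 789 seeded 1000 cells per well; test concentration not given here.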 To be noted: higher = more signal, called active from +8 up or from −8 down.
A short description of assay [13]: S. pombe growth modifiers, basal conditions – strain 972, OD600, 24 h, no modulator, primary screen (AID 1090).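 Further: basal condition with compound alone and no growth modifier present; test concentration not given here.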 Conditions: S. pombe 972 growth, higher = more signal, called active from +8 up or from −8 down.
Assay [14] in a line: budding yeast growth modifiers under rapamycin – strain BY4716, OD600, 96 h, primary screen (AID 1091). Further: test concentration not given here. Conditions: S. cerevisiae BY4716 + rapamycin, higher = more signal, called active from +8 up or from −8 down.
Assay [15] has as its target Torsin-1A-interacting protein 2 (Homo sapiens) (UniProt Q8NFQ8). Put plainly: small molecules binding lysate-expressed LULL1 – cell lysate, human LULL1 lysate, 635/667 nm fluorescence, primary screen (AID 1092).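 Further: probe is lysate of COS7 cells overexpressing human LULL1; score merges per-feature 667 nm fluorescence with signal-to-noise.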 Conditions: small-molecule microarray, hLULL1 lysate binding, 635 nm fluorescence; higher = more signal.
Assay [16] is described as follows: optical density change of DRC41 E. coli – strain DRC41, OD650, 24 h, E. coli filamentation project, primary screen (AID 1093).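 Further: MC1000 strain lacking acrAB efflux and sulA so SOS filamentation is blocked; test concentration not given here.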 To be noted: E. coli DRC41 growth, higher = more signal, called active from +8 up or from −8 down.
Assay [17] is described as follows: probe aLefty2 binding to arrayed compounds – biochemical, biotinylated probe, 635/667 nm fluorescence, primary screen (AID 1094).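 Further: score merges spot fluorescence near 667 nm with spot signal-to-noise ratio.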 Conditions: small-molecule microarray, higher = more signal.
Assay [18] relates to Noggin (protein binding on small-molecule microarray). Nature of the assay: small molecules binding Noggin protein – biochemical, 635/667 nm fluorescence, primary screen (AID 1095).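 Further: score merges 667 nm feature fluorescence with signal to noise over triplicate slides.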 To be noted: 635 nm fluorescence, higher = more signal.
Assay [19] has as its target Neurogenic locus notch homolog protein 3 (Homo sapiens) (UniProt Q9UM47). Put plainly: small molecules binding NOTCH3 protein – biochemical, 635/667 nm fluorescence, primary screen (AID 1096). To be noted: small-molecule microarray, 635 nm fluorescence, higher = more signal.
Assay [20] in a line: probe aEGFR binding to arrayed compounds – biochemical, biotinylated probe, 635/667 nm fluorescence, primary screen (AID 1097).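 Further: probe is a biotinylated anti-EGFR antibody binding compounds printed on slides; score combines fluorescence near 667 nm and signal to noise of each spot.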 To be noted: small-molecule microarray, higher = more signal.

The source made the active and inactive calls.

Chain of Torsin-1A-interacting protein 2 (Homo sapiens) (Q8NFQ8 whole entry, looked up): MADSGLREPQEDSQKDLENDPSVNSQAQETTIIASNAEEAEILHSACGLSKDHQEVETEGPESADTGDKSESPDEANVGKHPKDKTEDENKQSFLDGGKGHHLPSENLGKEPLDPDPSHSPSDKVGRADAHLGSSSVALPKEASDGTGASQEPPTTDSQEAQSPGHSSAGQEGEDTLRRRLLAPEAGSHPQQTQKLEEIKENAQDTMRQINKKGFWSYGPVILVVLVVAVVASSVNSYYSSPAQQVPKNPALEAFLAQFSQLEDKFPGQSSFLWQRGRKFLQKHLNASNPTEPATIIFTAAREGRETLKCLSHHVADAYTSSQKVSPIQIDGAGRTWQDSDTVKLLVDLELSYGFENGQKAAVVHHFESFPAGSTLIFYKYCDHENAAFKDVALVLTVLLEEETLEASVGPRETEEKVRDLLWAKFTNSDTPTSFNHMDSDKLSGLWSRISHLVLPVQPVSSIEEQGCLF

For `CC=CC1=C(CO)[C@H](O)[C@H]2O[C@H]2[C@H]1O`, the composite z-score was -0.659 in [1]; 0.253 in [2]; -0.027 in assay [3]; 0.166 in [4]; -0.0482 in assay [5]; -0.157 in [6]. The composite z-score in [7] was 0.583; in [9] it was -0.191; in assay [10] it was 0.0881; in assay [11], 1.23; in assay [15], -0.0789; in [17] it was -0.24. The figures for the composite z-score in [18], in assay [19] and in assay [20] were 0.834, 0.67 and -0.0382, respectively. Moreover, the z-score was -0.0975 (inactive) in [8]; 0.505 (inactive) in [12]; 0.317 (inactive) in assay [13]; 1.12 (inactive) in assay [14]; 0.131 (inactive) in [16].

With `C=CCOC(=O)[C@H]1[C@@H]2C(=O)O[C@@H](c3ccccc3)[C@@H](c3ccccc3)N2[C@@H](c2ccc(OCCOC(=O)[C@H]3C[C@H]4C(=O)N[C@@H](Cc5ccccc5)C(=O)N4[C@H]3c3ccc(O)cc3)cc2)[C@]12C(=O)Nc1ccccc12`, the composite z-score in assay [1] was -0.298; in [2], 0.0087; in assay [3], -0.0692; in assay [4], 0.349; in assay [5] it was 0.355; in assay [6] it was 0.188. For the same compound, the composite z-score in [7] is 1.29; in assay [9] it was 0.276; in [10], -0.109; in [11] it was 1.55; in assay [15], 2.4; in [17] it was -0.0174. Besides, the composite z-score in assay [18] amounted to 1.6; in [19], 1.06; in assay [20] it was 0.0499. The z-score in assay [8] was 0.458 (inactive); in [12], 1.44 (inactive); in [13] it was 1.14 (inactive); in assay [14], 4.4 (inactive); in assay [16], 1.37 (inactive).

For the compound `CC(C)=CCCC(C)=CCON=C1[C@H]2CCn3c(=O)n(C)c(=O)n3[C@H]2[C@H](O)[C@@H]2O[C@H]12`, the composite z-score is -0.315 in assay [1]; 0.491 in [2]; -0.156 in [3]; 0.585 in assay [4]; 0.38 in [5]; 0.763 in assay [6]. In addition, the composite z-score is 1.05 in assay [7]; 0.412 in [9]; -0.0673 in assay [10]; 1.14 in [11]; 0.393 in assay [15]; 0.0315 in assay [17]. The results for the composite z-score in assay [18], in [19] and in assay [20] were 1.18, 0.651 and 0.081, respectively. The z-score was -0.713 (inactive) in assay [8]; -0.0766 (inactive) in assay [12]; 0.418 (inactive) in [13]; 0.407 (inactive) in assay [14]; 0.604 (inactive) in assay [16].

As for `CCOC(=O)CCN1C(=O)[C@H]2[C@H]3[C@H](O)[C@H](O)CC(=O)[C@H]3CC[C@H]2C1=O`, the composite z-score was -0.554 in assay [1]; 0.418 in [2]; -0.128 in [3]; 0.389 in assay [4]; 0.709 in [5]; 0.217 in [6]. Moreover, the composite z-score in assay [7] is 0.518; in assay [9] it was 0.372; in [10] it was -0.132; in [11] it was 0.0774; in assay [15], 0.35; in [17], -0.225. Also, the composite z-score in [18] was 0.387; in [19], 0.295; in assay [20], -0.0381. The z-score is 0.639 (inactive) in assay [8]; 0.184 (inactive) in assay [12]; -0.373 (inactive) in [13]; 0.341 (inactive) in assay [14]; 0.355 (inactive) in [16].

`COc1cccc([C@H]2Oc3ccc(OC)cc3C(=NO[C@H](C)c3cn([C@@H]4COC[C@H]4O)nn3)[C@@H]2O)c1`: the composite z-score in [1] is -0.183; in assay [2], 0.044; in assay [3], -0.0867; in assay [4], -0.246; in assay [5] it was -0.315; in assay [6], 0.0671. Also, the composite z-score in assay [7] is -0.168; in assay [9], -0.324; in assay [10], -0.305; in assay [11], -0.499; in assay [15], -0.077; in assay [17], -0.126. The composite z-score was -0.427 in [18], -1.34 in assay [19] and -0.267 in [20]. Also, the z-score was 0.253 (inactive) in assay [8]; 0.0141 (inactive) in assay [12]; 0.874 (inactive) in [13]; 0.467 (inactive) in assay [14]; -0.398 (inactive) in assay [16].
